Source: article PMC4336329 (PLoS ONE, 2015)
The whole screen tested about 310,000 compounds, of which about 14,000 (4.5%) showed an effect of 50% or more. The effect is printed as a negative number. Many of the other results were omitted from the sample, so strong results are more common in it than they were.

biological target: human ether-à-go-go-related gene (hERG) potassium channel (human, UniProt Q12809); experiment: primary screen, population patch clamp on CHO cells stably expressing hERG; higher = less effect of the substance
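Also: peak tail current of the secondary pulse compared with the same well before compound.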

human ether-à-go-go-related gene (hERG) potassium channel, sequence (Q12809 whole entry, looked up): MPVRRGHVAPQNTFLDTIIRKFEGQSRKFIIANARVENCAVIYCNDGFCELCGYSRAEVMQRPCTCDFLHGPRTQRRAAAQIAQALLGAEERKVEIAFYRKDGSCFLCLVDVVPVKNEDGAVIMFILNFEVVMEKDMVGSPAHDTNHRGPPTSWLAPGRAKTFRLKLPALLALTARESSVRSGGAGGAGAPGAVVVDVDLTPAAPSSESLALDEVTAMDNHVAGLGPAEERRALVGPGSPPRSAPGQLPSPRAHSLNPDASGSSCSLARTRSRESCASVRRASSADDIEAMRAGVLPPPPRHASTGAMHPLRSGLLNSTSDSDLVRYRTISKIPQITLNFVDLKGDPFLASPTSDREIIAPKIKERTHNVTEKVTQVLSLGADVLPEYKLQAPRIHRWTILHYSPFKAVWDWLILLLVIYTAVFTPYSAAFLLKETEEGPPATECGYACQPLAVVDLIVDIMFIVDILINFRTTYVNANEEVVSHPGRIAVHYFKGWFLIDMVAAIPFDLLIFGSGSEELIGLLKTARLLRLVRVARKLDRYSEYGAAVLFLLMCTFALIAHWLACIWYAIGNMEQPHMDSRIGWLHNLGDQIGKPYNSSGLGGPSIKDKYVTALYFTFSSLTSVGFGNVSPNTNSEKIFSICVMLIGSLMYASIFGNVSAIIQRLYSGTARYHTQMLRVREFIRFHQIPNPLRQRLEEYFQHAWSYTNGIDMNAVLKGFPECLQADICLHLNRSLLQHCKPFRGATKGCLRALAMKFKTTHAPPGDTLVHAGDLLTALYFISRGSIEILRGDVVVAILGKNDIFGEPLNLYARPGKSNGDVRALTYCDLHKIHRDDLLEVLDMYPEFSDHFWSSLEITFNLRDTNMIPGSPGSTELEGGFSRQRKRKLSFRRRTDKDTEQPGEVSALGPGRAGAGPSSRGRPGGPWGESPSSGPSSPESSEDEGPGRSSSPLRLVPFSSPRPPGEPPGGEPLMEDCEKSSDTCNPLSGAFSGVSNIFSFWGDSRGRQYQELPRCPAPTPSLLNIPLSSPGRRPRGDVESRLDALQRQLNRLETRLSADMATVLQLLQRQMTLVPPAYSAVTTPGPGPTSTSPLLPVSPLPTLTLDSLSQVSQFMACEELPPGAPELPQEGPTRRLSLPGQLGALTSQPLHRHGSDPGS

SMILES	hERG current change (%, negative = inhibition) at 10uM [%]
O=C(C[n+]1cccc(NC(=O)c2ccccc2)c1)c1cccc([N+](=O)[O-])c1.[Br-]	-76.3
CCCc1ccc(-c2cc(C(=O)NC3=NCCS3)c3ccccc3n2)cc1	-2.06
CCN1CCN(c2c(Cl)cccc2NC(=O)c2ccc3nsnc3c2)CC1	-49.5
Cc1ccc(C(O)(C(=O)NNS(=O)(=O)c2ccc(C)cc2)c2ccc(C)cc2)cc1	-5.55
Cc1ccc(-n2ncc3c2CC(C)(C)CC3NC(=O)CCc2cnn(C)c2)cc1 (centres unmarked)	-52.6
CCOC(=O)N1CCC(NS(=O)(=O)c2ccc(C#N)cc2)CC1	-2.64
Cl.NC(=NCCc1ccccc1)c1cccc([N+](=O)[O-])c1	-57.7
CC(Oc1cccc(Cl)c1)C(=O)Nc1cc(S(=O)(=O)N2CCCCC2)ccc1N1CCOCC1 (centres unmarked)	-8.24
COC(=O)c1cccc(S(=O)(=O)N2CCC(NC(=O)NC34CC5CC(CC(C5)C3)C4)CC2)c1	4.44
O=C(COc1ccc(F)c(Cl)c1)N1CCN(c2ccccn2)CC1	-55.3
CCCOc1ccccc1-n1sc2c(c1=S)-c1cc(OC)cc3c1N(C(=O)C3=O)C2(C)C	18.5
O=C(CN(Cc1ccc(Cl)cc1)C(=O)c1csnn1)NCc1ccc(F)cc1	-66.6
Cc1nc(Cl)c(C(=O)Nc2cccc(F)c2)c(C)c1Cl	-5.95
Cc1cccc(OCC(=O)Nc2ccc(N3CCN(C(=O)c4ccccc4)CC3)cc2)c1C	3.45
CN(C)C1(CNC(=O)Nc2ccccc2)CCCCC1	-3.27
CCOC(=O)N1CCC(Nc2c(N3CCN(c4cccc(C(F)(F)F)c4)CC3)c(=O)c2=O)CC1	-76.8
O=C(COC(=O)CC1Sc2ccccc2NC1=O)NCc1ccccc1 (centres unmarked)	-21.4
COC(=O)C(CSCc1ccccc1)NC(=O)CSc1nc(C)cc(=O)[nH]1 (centres unmarked)	18.4
COc1cccc(-c2ccc(=O)n(CC(=O)Nc3ccc(C(=O)N4CCCC4)cc3)n2)c1	-15.4
COc1ccc(C(=O)N2CCN(c3ccc(N4CCOCC4)nn3)CC2)cc1OC	8.55

SMILES	hERG current change (%, negative = inhibition) at 10uM [%]
COC(=O)CCCCCCCCCC[N+]1(C)CCCCC1.[I-]	-0.248
NC(=O)N/N=C/c1cc(Br)ccc1OCC(=O)NCc1ccccc1	-6.43
CN(/N=C/c1ccccc1O)C(=S)c1ccccc1	-3.8
c1ccc([C@H]2CN3C(=N2)Sc2ccccc23)cc1	-19.2
CN(C)CCNc1ncnc2oc(-c3ccccc3)c(-c3ccccc3)c12	-60.7
COCCC(=O)N1CCC(Oc2ccc(C(=O)NCc3ccon3)cc2)CC1	3.38
COc1cccc(C2CCCCN2Cc2nc(-c3ccc(C)o3)oc2C)c1 (centres unmarked)	-12.5
Cc1ccc(-c2nnc(SCC(=O)N3CCCC3)o2)cc1C	-0.309
COc1cccc2c(Cl)c(CCCl)c(C)nc12	10.2
N#Cc1ccccc1OCC(=O)N(Cc1nnc(-c2ccccc2Cl)o1)C1CC1	-48.7
CC(C)Nc1nc(NC(C)C)nc(OCCOC(=O)Nc2ccccc2)n1	-24.5
O=C(COc1ccc(Br)cc1)Nc1ccccc1C(=O)NC1CC1	-6.57
CC(C)OP(=O)(c1ccccc1)c1ccccc1	-3.71
O=C([O-])c1cc(=O)[nH]c2ccc(S(=O)(=O)Nc3ccc(F)cc3)cc12.[K+]	23.5
COc1ccc2ccccc2c1CNC(C)CCc1ccccc1.O=C(O)C(=O)O (centres unmarked)	-77.8
CCC(=O)c1c[nH]c(C(=O)NCCCn2ccnc2)c1	9.18
CN1CCSc2ccc(C(=O)NCc3cccc(Br)c3)cc21	0.343
COc1cccc(OC)c1C(=O)NNS(=O)(=O)c1ccc2ccccc2c1	-5.2
COc1cc(C(=O)N(C)CCOc2ccc(C)cc2)ccc1OC1CCN(C(C)=O)CC1	8.41
O=C(Oc1ccc(/C=N/NC(=O)c2ccccc2F)cc1)c1ccccc1	10.3

SMILES	hERG current change (%, negative = inhibition) at 10uM [%]
N#CC(C#N)=Cc1cnc(N2CCN(c3ccccc3)CC2)s1	23
Cc1c(NC(=O)OCCNC(=O)COc2ccc(Cl)cc2Cl)sc(=S)n1C	-5.51
CCN(C(=O)CSc1ccc2ccccc2n1)C1CCS(=O)(=O)C1 (centres unmarked)	-7.61
COCCCNC(=O)CCn1c(=O)c2ccccc2n(CC(=O)Nc2ccccc2C)c1=O	9.98
O=C(Nc1ccnn1C1CCN(C(=O)Cc2cccc(Cl)c2)CC1)C1CC1	-7.34
CCOC(=O)/C(C#N)=N/Nc1ccc(S(=O)(=O)Nc2cc(OC)nc(OC)n2)cc1	-13.1
COc1cccc(NC(=O)N2CCC(C(N)=O)(N3CCCCC3)CC2)c1	6.17
COc1ccc(CCNCC(O)COc2cccc(Br)c2)cc1 (centres unmarked)	-50
CCOC(=O)C1CCN(C2CCN(Cc3nc(-c4ccccc4)no3)CC2)CC1	-71.5
CC(C)C[C@@H](CO)N1CCN(Cc2ccc(Br)cc2)CCC1=O	-13.5
C=CCOC(=O)C1=C[C@H](c2cn(C(C)=O)c3ccccc23)C[C@H](OCc2ccc(CO)cc2)O1	-9.82
COc1ccc2ccccc2c1CN(C)Cc1ccccc1.O=C(O)C(=O)O	-51.7
COc1ccc(OC)c(NC(=O)c2ccccc2NC(=O)c2ccco2)c1	-75.6
Cc1c(C(=O)NCc2ccco2)oc2ccccc12	-6.97
O=C(c1ccco1)N1CCN(Cc2cccc(F)c2)CC1	-0.928
CN1CCc2nc(SCC(=O)Nc3ccc(Cl)cc3)c(C#N)cc2C1	-38.4
CCN(CC)CCCCCCCCOC(=O)c1cc(OC)c(OC)c(OC)c1.Cl	-50.1
COC(=O)c1cccnc1-n1c(=O)c2cccnc2n(Cc2ccc(Cl)cc2)c1=O	-26.6
O=C(c1ccc(Cl)c([N+](=O)[O-])c1)N1CCN(C(=O)c2ccco2)CC1	-41.6
